HT1080NT lethal: kills 2HG-producing HT-1080-NT fibrosarcoma cells | HT-1080-NT fibrosarcoma viability, CellTiter-Glo ATP luminescence, 48 h | actives 1.6% (n = 360,000) | Potency, µM (series often up to 46.1 µM), hits mostly cytotoxic;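 further: NT is the 2HG producing partner of a matched IDH1 knockdown line; nearly all actives have a fitted effect of over 55% in size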
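750 cells/well, RPMI + 5% FBS; 2 h settle, compound pin-transfer, 48 h at 37 degrees C. CellTiter-Glo 10 min RT, luminescence. Normalized to DMSO and media-only wells.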
KB-3-1 cytotox: KB-3-1 parental cell cytotoxicity; KB-3-1 viability, CellTiter-Glo ATP luminescence, 72 h; Potency, µM (doses to about 46.1 µM), actives largely listed as cytotoxic; actives 1.4% (n = 400,000); AID 1347075; further: nearly all actives have a fitted effect of over 60% in size
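KB-3-1 cells, DMEM (no phenol red) + 10% FBS; compound by pin transfer, 72 h, 37 °C. Readout: CellTiter-Glo luminescence after 10 min. Data normalized, curve-fitted.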
MCF10A rerep: induces DNA re-replication in MCF 10a normal breast cells; MCF 10A DNA re-replication, Hoechst nuclear intensity, 48 h; Potency, µM (doses to about 46.1 µM), most hits filed as activators; actives 2.9% (n = 350,000); further: nearly all actives have a fitted effect of over 50% in size
HT1080 IDH1KD tx: kills HT-1080 cells with IDH1 knockdown; HT-1080 IDH1 knockdown viability, ATP luminescence, 48 h; Potency, µM (titrated, usually from 46.1 µM), hits mostly cytotoxic; actives 2% (n = 360,000)
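IDH1KD HT-1080 cells, 750/well, RPMI + 5% FBS; compound pinned after 2 h settling; 48 h, 37 °C; CellTiter-Glo luminescence; % activity normalised to DMSO and no-cell wells; curves fitted, classed by r2 and efficacy.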
KB-V1 cytotox: KB-V1 MDR subline cytotoxicity; KB-V1 MDR cells viability, CellTiter-Glo, 72 h; Potency, µM (highest dose often 46.1 µM), most hits filed as cytotoxic; actives 3.4% (n = 400,000); AID 1347076; further: nearly all actives have a fitted effect of over 60% in size
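Cytotoxicity toward P-gp-expressing KB-V1 cells was determined as loss of CellTiter-Glo luminescence after 72 h at 37 degrees C. Compounds were tested in quantitative HTS format across a concentration range, with curves fitted to normalized data.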
SW480 rereplic: inducers of DNA re-replication in SW480 colon cancer cells. Potency, µM (doses to about 46.1 µM), usual class: activators. AID 624297. actives 1.8% (n = 340,000). SW480 DNA re-replication, Hoechst DNA content imaging, 48 h; further: nearly all actives have a fitted effect of over 55% in size
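250 cells/well; 23 nL cpd via pin tool; 48 hr, 37 C, 5% CO2; Hoechst 40 min; imager read of total nuclear intensity, ex 405/em 500-530 nm.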
Numbers stand for hits; [ ] = remark or other dose. Shown are actives, neighbours in structure and some others; about 7.9% of the full set was active somewhere. The call rests on the fitted dose curve; in most records, active means well fitted curve in the direction sought with a large enough effect; inconclusive means small, poorly fitted or top-dose-only effect, or another doubt; inactive means no such curve, though single readings can be large; an effect the other way counts as inactive or inconclusive.

For Cc1cc(C(=O)COC(=O)c2cnccn2)c(C)n1-c1ccc(Br)cc1 the results were HT1080NT lethal inactive, KB-3-1 cytotox inconclusive, MCF10A rerep inactive, HT1080 IDH1KD tx inactive, KB-V1 cytotox 15µM and SW480 rereplic inactive.
Screening Cc1cc(C)n(-c2ccn(Cc3ccc(Cl)cc3Cl)c(=O)n2)n1 returned HT1080NT lethal inactive, KB-3-1 cytotox inactive, MCF10A rerep inactive, HT1080 IDH1KD tx inactive, KB-V1 cytotox 7.31µM and SW480 rereplic inactive.
Screening CC(C)[C@H](N)c1nnc(SCc2ccc(Cl)cc2)o1 returned HT1080NT lethal inactive, KB-3-1 cytotox inactive, MCF10A rerep inactive, HT1080 IDH1KD tx inactive, KB-V1 cytotox 16µM and SW480 rereplic inactive.
`Oc1cccc(C=NN=C2c3ccccc3-c3ccccc32)c1` gave HT1080NT lethal inactive, KB-3-1 cytotox inactive, MCF10A rerep inconclusive, HT1080 IDH1KD tx inactive, KB-V1 cytotox 18.4µM and SW480 rereplic inactive.
CCOc1ccc2c(c1)sc1nc(=O)n(-c3ccc(Cl)c(Cl)c3)c(=O)n12 was read as KB-3-1 cytotox inactive and KB-V1 cytotox inactive.
`CCCn1c(=O)c(C(=O)NNS(=O)(=O)c2ccc(C)cc2)c(O)c2ccccc21` gave HT1080NT lethal inconclusive, KB-3-1 cytotox inconclusive, MCF10A rerep inconclusive, HT1080 IDH1KD tx 33µM, KB-V1 cytotox inconclusive and SW480 rereplic inactive.
Screening CC[N+]1(CC(=O)c2ccc(I)cc2)CCCCC1 returned KB-3-1 cytotox inactive and KB-V1 cytotox inactive.
`N#Cc1ccc(-c2nc3ccc(Cl)cn3c2Cc2ccccc2C(F)(F)F)cc1` gave HT1080NT lethal inactive, KB-3-1 cytotox inactive, HT1080 IDH1KD tx inactive and KB-V1 cytotox inconclusive.
COc1cc2c(NC3CCN(C)CC3)nc(N3CCCN(C)CC3)nc2cc1OCC1CCCNC1 (stereo not given) was read as KB-3-1 cytotox inactive and KB-V1 cytotox inconclusive.
`CC1(C(=O)NCc2ccccc2)CN(S(C)(=O)=O)CC(=O)N1CCc1ccccc1F` (stereo not given) gave HT1080NT lethal inactive, KB-3-1 cytotox inactive, HT1080 IDH1KD tx inactive and KB-V1 cytotox inactive.
`CS(=O)(=O)N(CC(=O)N1CCCC1)c1ccc(OCc2ccccc2)cc1` gave HT1080NT lethal inactive, KB-3-1 cytotox inconclusive, MCF10A rerep inactive, HT1080 IDH1KD tx inactive, KB-V1 cytotox 14.6µM and SW480 rereplic inactive.
For CC(C)c1ccc(S(=O)(=O)N2CCN(C(C)C(=O)Nc3ccccc3-c3ccccc3)CC2)cc1 (stereo not given) the results were HT1080NT lethal inactive, KB-3-1 cytotox inactive, MCF10A rerep inactive, HT1080 IDH1KD tx inactive, KB-V1 cytotox inactive and SW480 rereplic inactive.
`COc1ccc2oc(-c3ccncc3)cc(=O)c2c1` gave HT1080NT lethal inactive, KB-3-1 cytotox inconclusive, MCF10A rerep inactive, HT1080 IDH1KD tx inactive, KB-V1 cytotox 3.66µM and SW480 rereplic inactive.
For Cc1ccc(S(=O)(=O)CCSC(=N)N)cc1 the results were HT1080NT lethal inconclusive, KB-3-1 cytotox inactive, MCF10A rerep 18µM, HT1080 IDH1KD tx inconclusive, KB-V1 cytotox inactive and SW480 rereplic 6.5µM.
Screening CC1CC(C)CN(C2CCCCC2NS(=O)(=O)c2ccc(Cl)cc2)C1 (stereo not given) returned HT1080NT lethal inactive, KB-3-1 cytotox inactive, MCF10A rerep inactive, HT1080 IDH1KD tx inactive, KB-V1 cytotox inactive and SW480 rereplic inactive.
Screening C[C@H](NS(=O)(=O)c1ccccc1F)C(=O)OCC(=O)Nc1ccc2c(c1)OCCO2 returned HT1080NT lethal inactive, KB-3-1 cytotox inactive, MCF10A rerep inactive, HT1080 IDH1KD tx inactive, KB-V1 cytotox inactive and SW480 rereplic inactive.
Screening Cc1ccccc1Nc1nc(Cl)nc(NC(C)(C)C)n1 returned HT1080NT lethal inactive, KB-3-1 cytotox inactive, HT1080 IDH1KD tx inactive and KB-V1 cytotox inactive.
Cc1ccccc1NC(=O)COc1ccc2oc3c(c2c1)CCCC3 was read as KB-3-1 cytotox inactive and KB-V1 cytotox inactive.
Screening COc1ccc(NC(=O)CSC2=Nc3ccccc3C3=NC(CC(=O)NCCc4ccccc4)C(=O)N23)cc1 (stereo not given) returned KB-3-1 cytotox inactive and KB-V1 cytotox inactive.
Screening COc1ccc(C(O)(c2ccccc2OC)C(CN2CCOCC2)c2ccccc2)cc1 (stereo not given) returned HT1080NT lethal inactive, KB-3-1 cytotox inconclusive, MCF10A rerep inactive, HT1080 IDH1KD tx inactive, KB-V1 cytotox 20.6µM and SW480 rereplic inactive.
For Cc1cccc2cc(/C=N/NC(=O)CN3CCOCC3)c(Cl)nc12 the results were HT1080NT lethal inactive, KB-3-1 cytotox inactive, MCF10A rerep inactive, HT1080 IDH1KD tx inactive, KB-V1 cytotox 18µM and SW480 rereplic inactive.
CCN1CCc2c(sc(NC(=O)c3ccc(S(=O)(=O)N(C)c4ccccc4)cc3)c2C(=O)NC)C1 was read as HT1080NT lethal inactive, KB-3-1 cytotox inactive, MCF10A rerep 16µM, HT1080 IDH1KD tx inactive, KB-V1 cytotox inactive and SW480 rereplic inconclusive.
For O=C(NC1CC1)c1ccc(CSCc2ccccc2Cl)o1 the results were HT1080NT lethal inconclusive, KB-3-1 cytotox inactive, MCF10A rerep inactive, HT1080 IDH1KD tx inconclusive, KB-V1 cytotox inactive and SW480 rereplic inactive.
`Cc1cc(C)c2cc(C(O)c3nnnn3Cc3ccccc3)c(=O)[nH]c2c1` (stereo not given) gave HT1080NT lethal inactive, KB-3-1 cytotox inactive, MCF10A rerep 2.6µM, HT1080 IDH1KD tx inactive, KB-V1 cytotox inactive and SW480 rereplic 4.6µM.
Screening CCOC(=O)c1c(NC(=O)c2cc(-c3ccccc3OC)on2)sc(C)c1C returned KB-3-1 cytotox inactive and KB-V1 cytotox inactive.
For COc1ccc(-c2cc(C(F)(F)F)nc(N3CCCCC3)n2)cc1OC the results were HT1080NT lethal inactive, KB-3-1 cytotox inactive, MCF10A rerep inconclusive, HT1080 IDH1KD tx inactive, KB-V1 cytotox inconclusive and SW480 rereplic inactive.
Screening CC(=NO)C1CCC2C3CCC4CC(=NO)CCC4(C)C3C(C)(O)CC12C (stereo not given) returned HT1080NT lethal inactive, KB-3-1 cytotox inactive, MCF10A rerep inactive, HT1080 IDH1KD tx inactive, KB-V1 cytotox 12µM and SW480 rereplic inactive.
Screening O=C(CCl)NCc1c(Cl)cccc1-n1cccc1 returned HT1080NT lethal inconclusive, KB-3-1 cytotox inactive, MCF10A rerep 18.4µM, HT1080 IDH1KD tx 10µM, KB-V1 cytotox inactive and SW480 rereplic inactive.
For CN(C)CCN1C(=O)c2oc3ccc(Cl)cc3c(=O)c2C1c1cccc(Br)c1 (stereo not given) the results were HT1080NT lethal inactive, KB-3-1 cytotox inactive, MCF10A rerep inactive, HT1080 IDH1KD tx inactive, KB-V1 cytotox inactive and SW480 rereplic inactive.
CN(C)c1ccc(/C=C/c2ccnc3c2ccc2ccccc23)cc1 was read as KB-3-1 cytotox inactive and KB-V1 cytotox inconclusive.
CCN1C(=O)C(Cc2nc3ccccc3c(=O)n2-c2ccccc2)c2cc(Br)ccc21 (stereo not given) was read as KB-3-1 cytotox inactive and KB-V1 cytotox inconclusive.

Screening data: PubChem, National Center for Advancing Translational Sciences (NCATS)
